Data taken from PubChem BioAssay (NCATS).
“And” between values parts separate entries of the source, which are not always exact repeats. Equal values may be shown once. Inconclusive results are not listed. Some structures have more than one record in an assay (separate samples or runs), and their calls can disagree. The source made the active and inactive calls. Calls follow the shape of the dose curve; as a rule, active = well fitted curve in the direction sought with a large enough effect; inconclusive = small, poorly fitted or top-dose-only effect, or another doubt; inactive = no such curve, though single readings can be large; an effect the other way counts as inactive or inconclusive.

Experiments:
[1] = system: MCC-13; test: qHTS assay to identify novel small-molecules to repurpose for Merkel cell carcinoma treatment (AID 1296009); conditions: MCC and control cell lines, CellTiter-Glo viability, 72 h; series mostly up to 46 µM; also: nearly all actives have a fitted effect of over 60% in size
Summary of the method: (§1)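 Viability readout: ATP luminescence (CellTiter-Glo) after 72 hr drug exposure at 37 degree celsius. Dose-response format was 8 points for NPC and 11 points for MIPE; data normalized to in-plate controls.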

[2] = system: MCC-26; test: as above; conditions: MCC and control cell lines, CellTiter-Glo viability, 72 h; series mostly up to 46 µM
Summary of the method: as §1

[3] = system: MKL-1; test: as above; conditions: MCC and control cell lines, CellTiter-Glo viability, 72 h; series mostly up to 46 µM
Summary of the method: as §1

[4] = system: MKL-2; test: as above; conditions: MCC and control cell lines, CellTiter-Glo viability, 72 h; series mostly up to 46 µM
Summary of the method: as §1

[5] = system: UISO; test: as above; conditions: MCC and control cell lines, CellTiter-Glo viability, 72 h; series mostly up to 46 µM
Summary of the method: as §1

[6] = system: WaGa; test: as above; conditions: MCC and control cell lines, CellTiter-Glo viability, 72 h; series mostly up to 46 µM
Summary of the method: as §1

[7] = system: C33A; test: Primary qHTS to identify gynecologic anti-cancer compounds using libraries of approved drugs and bioactive compounds (AID 1345084); conditions: Gynecologic cancer cell panel viability, ATPlite luminescence, 48 h; series mostly up to 57.5 µM; also: nearly all actives have a fitted effect of over 55% in size
Summary of the method: (§2)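 Cell viability after 48 h drug treatment, ATPlite luminescence readout; five doses.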

[8] = system: CAOV3; test: as above; conditions: Gynecologic cancer cell panel viability, ATPlite luminescence, 48 h; series mostly up to 57.5 µM
Summary of the method: as §2

[9] = system: CASKI; test: as above; conditions: Gynecologic cancer cell panel viability, ATPlite luminescence, 48 h; series mostly up to 57.5 µM
Summary of the method: as §2

[10] = system: NIH3T3; test: qHTS assay to identify novel small-molecules to repurpose for Merkel cell carcinoma treatment (AID 1296009); conditions: MCC and control cell lines, CellTiter-Glo viability, 72 h; at 44.8 µM (top of the series) unless noted; also: nearly all actives have a fitted effect of over 60% in size
Summary of the method: as §1

Measured: Potency
Potency is read from the fitted curve at half-maximal effect.

Cc1cc(C2CCCCC2)n(O)c(=O)c1
active: [1] 10.6 µM | [2] 15 µM | [3] 2.11 µM and 10.5 µM | [4] 1.88 µM and 11.8 µM | [5] 2.66 µM and 13.2 µM | [6] 1.88 µM and 11.8 µM | [7] 15.8 µM | [8] 15.8 µM
inactive: [9]

C[C@@H](c1ncncc1F)[C@](O)(Cn1cncn1)c1ccc(F)cc1F
inactive: [1] | [2] | [3] | [4] | [5] | [6]

Clc1ccc(C(Cn2ccnc2)OCc2ccsc2Cl)c(Cl)c1 (stereo not given)
active: [5] 21.1 µM
not listed: [10]
inactive: all other assays above

COC(=O)N[C@H](C(=O)N[C@@H](Cc1ccccc1)[C@@H](O)CN(Cc1ccc(-c2ccccn2)cc1)NC(=O)[C@@H](NC(=O)OC)C(C)(C)C)C(C)(C)C
not listed: [10]
inactive: all other assays above

CC(S)C(=O)NCC(=O)O (stereo not given)
not listed: [8] | [10]
inactive: all other assays above

Clc1ccc(C(Cn2ccnc2)OCc2c(Cl)cccc2Cl)c(Cl)c1 (stereo not given)
23.7 µM (active) and inactive: [6]
not listed: [5] | [8]
inactive: all other assays above

O=c1c(O)c(-c2cc(O)c(O)c(O)c2)oc2cc(O)cc(O)c12
inactive: [1] | [2] | [3] | [4] | [5] | [6]

Cc1cccc(CN2CCN(C(c3ccccc3)c3ccc(Cl)cc3)CC2)c1 (stereo not given)
not listed: [10]
inactive: all other assays above

Nc1cc(C(Cl)=C(Cl)Cl)c(S(N)(=O)=O)cc1S(N)(=O)=O
not listed: [8] | [10]
inactive: all other assays above

O=C(OC1C[C@H]2CC[C@@H](C1)[N+]21CCCC1)C(O)(c1ccccc1)c1ccccc1 (stereo not given in full)
not listed: [10]
inactive: all other assays above

Cc1ccc(S(=O)(=O)NC(=O)NN2CC3CCCC3C2)cc1 (stereo not given)
inactive and 26.4 µM (active): [4]
not listed: [10]
inactive: all other assays above

Cc1cc(=O)c2c(O)c3c(O)cc(=O)c4c3c3c(cc(O)c1c23)C(C)(C)C=4O
active: [7] 3.55 µM | [9] 2 µM
not listed: [8] | [10]
inactive: all other assays above

CN(C)c1ccc2nc3ccc(=[N+](C)C)cc-3sc2c1
active: [1] 7.43 µM and 2.66 µM | [2] 21.1 µM | [3] 2.35 µM and 841 nM | [4] 4.69 µM and 2.66 µM | [5] 3.32 µM and 2.37 µM | [6] 1.87 µM and 1.19 µM | [7] 1.12 µM | [8] 3.98 µM | [9] 7.08 µM

COc1c(O)cc2c(c1O)[C@@H]1O[C@H](CO)[C@@H](O)[C@H](O)[C@H]1OC2=O
not listed: [7] | [10]
inactive: all other assays above

CCN(CC)C(=S)SSC(=S)N(CC)CC
active: [1] 2.09 µM and 111 nM and 944 nM | [2] 1.48 µM and 596 nM | [3] 1.18 µM and 62.4 nM and 422 nM | [4] 1.32 µM and 44.2 nM and 531 nM | [5] 1.05 µM and 70 nM and 473 nM | [6] 935 nM | [8] 7.08 µM
35.5 µM (active) and inactive: [9]

Cc1c(C(=O)NN2CCCCC2)nn(-c2ccc(Cl)cc2Cl)c1-c1ccc(Cl)cc1
not listed: [5]
inactive: all other assays above

Cc1nccn1CC1CCc2c(c3ccccc3n2C)C1=O (stereo not given)
not listed: [8] | [10]
inactive: all other assays above

CC1(C)C(=O)N(CCN2CCC(C(=O)c3ccc(F)cc3)CC2)c2ccccc21
inactive: [1] | [2] | [3] | [4] | [5] | [6]

O=c1oc2cc(O)ccc2s1
inactive: [1] | [2] | [3] | [4] | [5] | [6]

Cc1c(OCC(F)(F)F)ccnc1CS(=O)c1nc2ccccc2[nH]1 (stereo not given)
not listed: [10]
inactive: all other assays above

O=c1cc(N2CCOCC2)oc2c(-c3ccccc3)cccc12
inactive: [1] | [2] | [3] | [4] | [5] | [6]

O=C(c1ccccc1)c1ccc2n1CCC2C(=O)O (stereo not given)
not listed: [10]
inactive: all other assays above

Cc1cc(O)c2c(c1)C(=O)c1cc(O)cc(O)c1C2=O
inactive: [1] | [2] | [3] | [4] | [5] | [6]

S=c1nc[nH]c2nc[nH]c12
inactive: [2] | [3] | [4]
active: [1] 2.99 µM and 11.8 µM | [5] 4.18 µM | [6] 1.19 µM and 2.96 µM | [7] 10 µM | [9] 2.51 µM
